# Experimental data taken from ChEMBL document CHEMBL3988442, “University of Dundee, Small-Polar-MMV Screening Library” (2021).
# About 13,000 (27%) of roughly 48,000 compounds showed an effect of 50% or more. This is one part of the list.
# Tested on: Wolbachia pipientis
# Experiment: Anti-Wolbachia Cell-Based Screen
# Assay type: functional
# Parameters: scale not given: in the data most compounds retested in dose-response had high values
# Details: 5 µM
row,SMILES,Percent Effect [%]
1,Cc1noc(CN(C)CC2(O)CCCN(CCC3CCCCC3)C2=O)n1 (stereo not given),5.474
2,CC(C)(C)OC(=O)NC1CCCN(Cc2cccc(O)c2)C1 (stereo not given),-3.79
3,CCNC(=O)N1C[C@@H]2OCC(=O)N(CC3CC3)[C@@H]2C1,-6.422
4,Cc1ccc(CN2CCOCC3(C2)CN(c2ccc(C)s2)C(=O)CO3)o1.O=C(O)C(F)(F)F (stereo not given),3.651
5,Cn1cccc1C(=O)N1CCO[C@@H]2CN(Cc3ccco3)C[C@@H]2C1,74.97
6,CCN(C)C(C(=O)Nc1ccc2c(c1)CCC(=O)N2)c1ccccc1 (stereo not given),0.8734
7,COc1ccccc1OCCNC(=O)NCC(C)C,-1.191
8,COc1ccccc1CN(Cc1cccs1)S(=O)(=O)N(C)C(C)C,-8.287
9,Cc1ccc(-c2cc(C(F)(F)F)nc(N3CCOCC3)n2)s1,100.5
10,CCCS(=O)(=O)N1CCOCC2(CCN(c3ccccn3)C2)C1.O=C(O)C(F)(F)F (stereo not given),-9.194
11,CN(CCCc1nccn1C)c1nccc(-c2cc(C(=O)O)ccn2)n1,93.19
12,Cc1nc(CN2C[C@@H]3CCCO[C@@H]3[C@H](N(C)C(C)C)C2)cs1.O=C(O)C(F)(F)F.O=C(O)C(F)(F)F,-4.847
13,O=C(Nc1ccc(F)cc1)C1CNCCN1C(=O)CCc1cccnc1 (stereo not given),-3.468
14,CC1(C)CN(C(=O)c2ncc(F)cc2F)CCC1(O)CN1CCOCC1 (stereo not given),-6.83
15,CC(Cc1cccc(F)c1)C(=O)NS(=O)(=O)c1ccc(F)cc1 (stereo not given),-6.109
16,NC(=O)Nc1cccc(CNC(=O)CCCOCc2ccccc2)c1,-14.12
17,c1cc(N2CCCCC2)ccc1-c1noc(CN2CCOCC2)n1,101.7
18,O=C1CC(c2ccc(C(=O)O)cc2)c2ncn(-c3ccc(F)cc3)c2N1 (stereo not given),-3.148
19,O=C(c1cnccn1)N1CCCC(c2cccc(-n3ccnc3)n2)C1 (stereo not given),132.1
20,COc1ccc2c(ccn2CCC(=O)Nc2ccc(C(N)=O)cc2)c1,111.4
21,Cc1csc(C(Cc2ccsc2)NC(=O)CN(C)Cc2cccnc2)n1.Cl (stereo not given),118.2
22,CN(C)c1nccc(C2CCN(C3CCCCC3O)CC2)n1 (stereo not given),139.6
23,Cc1ccc2c(c1)CN(C(=O)C1CCCCC1)C(CN(C)C)CO2.Cl (stereo not given),-7.003
24,CCn1cc(CN2CCC(CN3CCCCC3)CC2)cc1C#N,-0.8018
25,COc1ccnc(N(C)Cc2ccco2)n1,6.13
